Source: PubChem BioAssay
The sample as a whole holds a higher share of hits than the screen did.
VCAM1 pot = TNF alpha stimulated VCAM1 expression potentiation; HUVEC TNFa-stimulated VCAM-1 immunofluorescence, high-content imaging; scaled per plate to unstimulated/TNFa-only wells; activation, % at 2 µM; hit rate 0.19% among 93,000; AID 808;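 active = activation above the screen mean plus 3 SD, with well images confirming the hit on visual review, cut at about 28% in these data, passing the limit was not always enough; inconclusive = activation above that limit but images do not confirm it; inactive = activation not above that limit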;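 also: signal is the number of cytoplasmic VCAM-1 stained grains per positive cell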
VCAM1 pot confirm = enhancers of VCAM1 induction in HUVEC – imaging, triplicate retest, confirmation; shares compounds with VCAM1 pot; HUVEC TNFa-stimulated VCAM-1 immunofluorescence imaging; activation, % at 2 µM; 230 tested, under 10 active; AID 1034;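 active = activation above 30% in triplicate retests at 2 µM, then confirmed by visual review of the well images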
Of the large screens only hits and unclear results are named; the others gave an inactive call (follow-up assays come after a bar, where shown).

CCOC(=O)Cc1csc(/C(=N/O)C(N)=O)n1	none
Cn1c(SCC(=O)NC2CC2)nnc1-c1cccc(NC(=O)c2ccccc2F)c1	none
CCOC(=O)Cc1csc(SCC(=O)/C(C#N)=C(\C)N)n1	none
CCOC(=O)c1ccccc1-c1csc(NS(=O)(=O)c2ccc(Cl)cc2)n1	none
Cc1cc(C)n(C(=O)COc2ccc(Cl)cc2Cl)n1	VCAM1 pot 43 | VCAM1 pot confirm inactive
CC(C(=O)NCC1CCCO1)N(C(=O)c1snc(C(N)=O)c1N)c1ccccc1 (stereo not given)	VCAM1 pot 40 | VCAM1 pot confirm inactive
O=C(c1ccccc1)c1cc2ccccc2o1	none
O=S(=O)(N1CCCCCC1)N1CCN(S(=O)(=O)N2CCCCC2)CC1	none
Cc1nc2ccccc2n1CC(O)COC1CCCCC1 (stereo not given)	none
Cc1ccc(NCc2nnc(SCC(=O)N(Cc3ccccc3)C(C)(C)C)o2)c(C)c1	none
CC1(C)N=C(/C=N/O)CN1O	none
Cc1ccc(-c2nnc(SCC(=O)CC(=O)Nc3ccccc3)n2C)cc1	none
CC(NCc1ccc2c(c1)OCO2)C(=O)NC1CCCc2ccccc21 (stereo not given)	none
O=C(NCCCNC(=O)c1ccco1)c1ccco1	none
CCCCCC1CC(CC(C)C(=O)Nc2nncs2)C(=O)O1 (stereo not given)	none
C=CCc1ccc(OCc2ccc(C(=O)OC)o2)c(OC)c1	none
CC(C)N(CCc1ccncc1)C(=O)Nc1ccc(Cl)c(Cl)c1	VCAM1 pot 38.5 | VCAM1 pot confirm inactive
Cc1nccn1CC(O)COC1CCCCC1 (stereo not given)	VCAM1 pot inconclusive | VCAM1 pot confirm inactive
Cc1ccc(Sc2ncccc2COC(=O)Nc2ccccc2)cc1	none
O=C(CC(c1ccccc1)c1ccccc1)NCC1CCCO1 (stereo not given)	none
NC(=O)c1c(NC(NC(=O)c2ccco2)(C(F)(F)F)C(F)(F)F)sc2c1CCCC2	none
COc1cc(OC)cc(C(=O)n2nc(C)cc2C)c1	none
O=C(CCCn1c(=O)c2ccccc2n(CC(=O)NCc2ccco2)c1=O)NCc1ccco1	VCAM1 pot inconclusive | VCAM1 pot confirm inactive
COc1cc(C(=O)COC(=O)CNC(=O)C2CCCCC2)cc(OC)c1OC	none
O=C(CN1C(=O)CSC1=O)NC1CCCCC1	VCAM1 pot 42 | VCAM1 pot confirm inactive
CC(C)c1ccc(NC(=O)C(c2ccccc2)N2CCC3(CC2)OCCO3)cc1 (stereo not given)	none
COc1ccc(-c2onc3ccc(Cl)cc23)cc1	none
CCOc1ccccc1C(=O)N1CCC(n2nnc3cc(C(F)(F)F)ccc32)CC1	none
CCOc1ccc2ccccc2c1/C=N/n1cncn1	none
CC(=O)Nc1sc2c(c1CN1CCN(c3ccc(F)cc3)CC1)CCCC2	none
CCC(=O)NC(Nc1cccc(C)n1)(C(F)(F)F)C(F)(F)F	none
CC1CN(S(=O)(=O)c2ccc(Cl)c(C(F)(F)F)c2)CC(C)O1 (stereo not given)	none
Cc1c(NC(=O)CC2CC(C)OC2=O)c(=O)n(-c2ccccc2)n1C (stereo not given)	none
CCn1c(=O)c2c(cnn2C)c2ccccc21	none
COc1ccc(NC(=O)C2CC2)cc1NS(=O)(=O)c1ccc(F)cc1	none
O=C(CSc1nnnn1-c1ccc2c(c1)OCO2)NCc1ccccc1	none
N#Cc1ccc(-n2c(-c3ccccc3)nnc2-c2ccccc2)cc1C#N	VCAM1 pot 52 | VCAM1 pot confirm inactive
Cc1ccc(SCC(=O)NCc2cccnc2)cc1	none
O=C(COC(=O)c1cnccn1)Nc1ccc2c(c1)OCO2	none
CCC(=O)Nc1ccccc1C(=O)NC1CCCCC1	none
CC(=O)c1c(C)n([O-])c2cc(C)ccc2[n+]1=O	none
Cc1oc(C(=O)O)cc1CSCc1cc(C(=O)O)c(C)o1	none
C=CCc1cccc2cc(C(=O)N3CCN(C(=O)c4ccco4)CC3)c(=O)oc12	none
COc1ccc(N2C(=O)CC(n3c(CCCCO)nc4ccccc43)C2=O)cc1 (stereo not given)	none
CN(C(=O)CSc1nc(-c2ccccc2)cn1N)C(c1ccccc1)c1ccccc1	none
Cc1ccc(N2CC(C(=O)NCCc3ccc(S(N)(=O)=O)cc3)CC2=O)cc1 (stereo not given)	none
CCOC(=O)c1nc2cc3n(c(C)c-2c1C)C(C)C(CC)=C3C (stereo not given)	none
CCCCS/C(=C(/C#N)C(N)=O)c1cc2c([nH]1)CCCC2	none
CC(C)c1ccc(Oc2cccc(C(=O)/C(C#N)=C/N(C)C)c2)cc1	none
Cn1c(SCC(=O)CC(=O)Nc2ccccc2)nnc1-c1ccc(O)cc1	none
